Sampled rows, rich in hits. Any-hit rate of the full collection: about 11%.
ALDH1A1 inh = inhibitors of human aldehyde dehydrogenase 1A1. P00352. Purified ALDH1A1, NADH fluorescence, propionaldehyde substrate. Potency, µM (series often up to 75.3 µM), without a hit: at the top dose activity, negative = inhibition, usual class: inhibitors. 7.3% of 220,000 active. AID 1030;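 also: potency is read from the fitted curve at half-maximal effect; plate controls were no enzyme wells and a reference inhibitor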
KDM4E inh = blocks human JMJD2E demethylase activity | JMJD2E catalytic domain, FDH-coupled NADH fluorescence (FDH is formaldehyde dehydrogenase) | Potency, µM (series often up to 57.1 µM), without a hit: at the highest dose activity change, negative = inhibition, actives largely listed as inhibitors | 1.6% of 230,000 active;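 also: potency is read from the fitted curve at half-maximal effect; 0% = wells with enzyme and -100% = buffer wells without enzyme; nearly all actives have a fitted effect of over 50% in size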
Target sequence (B2RXH2 1-337 limits assumed): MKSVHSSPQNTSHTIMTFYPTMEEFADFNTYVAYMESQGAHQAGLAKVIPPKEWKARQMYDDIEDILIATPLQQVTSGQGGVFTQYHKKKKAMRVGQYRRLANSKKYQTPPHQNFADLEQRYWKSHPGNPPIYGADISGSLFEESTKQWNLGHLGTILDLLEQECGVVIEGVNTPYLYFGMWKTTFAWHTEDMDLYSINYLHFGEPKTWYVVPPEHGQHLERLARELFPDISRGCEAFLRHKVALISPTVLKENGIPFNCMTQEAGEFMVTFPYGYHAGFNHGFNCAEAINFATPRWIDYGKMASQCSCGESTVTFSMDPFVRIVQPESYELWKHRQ
HPGD block = HPGD (human) dehydrogenase inhibition; P15428; purified HPGD, NADH fluorescence kinetic, PGE2 substrate; Potency, µM, for the others: top-dose activity change, negative = inhibition, usual class: inhibitors; 4.3% of 150,000 active; AID 894; also: potency is read from the fitted curve at half-maximal effect
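20 nM HPGD preincubated 15 min at room temperature with compound in 50 mM Tris-HCl pH 8, 0.01% Tween 20. Started with 1 mM NAD+ and 30 uM prostaglandin E2; NADH fluorescence (360/450 nm) read 5 times over 30-s intervals, last minus first.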
PNC assembly inh = blocks assembly of the perinucleolar compartment; activity change (PNC), negative = inhibition, % at 10 µM; AID 2417; PC3M PTB-GFP, PNC prevalence imaging, 16 h; active compounds read low; 3.1% of 140,000 active;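 active = readout at or below -70, meaning at least 70% loss of cells showing the perinucleolar compartment, a nuclear body marking cancer cells; inconclusive = readout between -30 and a set limit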;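 also: plate controls were DMSO wells for no effect and camptothecin positive control wells for full effect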
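Compounds are pinned in duplicate onto adhered PC3M cells stably expressing GFP-tagged PTB and incubated 16 h at 37 C. Cells are then fixed, nuclei stained with Hoechst, and PNC-positive cells counted.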
* marks the source's active call; other numbers are inactive results; ! = not confirmed by another sample. Unless noted, calls follow the shape of the dose curve; as a rule, active = well fitted inhibition curve with a large enough effect (not every such curve was filed as active); inconclusive = small, poorly fitted or top-dose-only effect, or another doubt; inactive = no such curve, though single readings can be large or run the other way. Unless noted, % is scaled to controls: 0 for no effect and ±100 for the full control effect.

`O=C(Nc1cccc2c1CCCC2)C1CCN(c2nnnn2-c2ccccc2)CC1` gave ALDH1A1 inh 8.9µM*, KDM4E inh 12%, HPGD block -10% and PNC assembly inh inconclusive.
Fc1ccc(N/N=C2/CC(c3ccccc3)Oc3ccccc32)c(F)c1 (stereo unspecified) was read as ALDH1A1 inh inconclusive, KDM4E inh 6%, HPGD block -29% and PNC assembly inh -94*.
`COc1ccc2cnn(CCOc3cc(C)ccc3C(C)C)c(=O)c2c1OC` gave ALDH1A1 inh -4%, KDM4E inh -22%, HPGD block -16% and PNC assembly inh -113*.
O=[N+]([O-])c1ccc(O)c(N=Cc2sc3ccccc3c2O)c1 was read as ALDH1A1 inh inconclusive, KDM4E inh 7.1µM*, HPGD block 14µM* and PNC assembly inh 15.
For Cc1cccc(/C(N)=N/OC(=O)C23CC4CC(CC(C4)C2)C3)c1 the results were ALDH1A1 inh -3%, KDM4E inh 0%, HPGD block -20% and PNC assembly inh -114*.
Screening CC1Cc2ccccc2N1C(=O)CN1CCC(n2nnc3cc(C(F)(F)F)ccc32)CC1 (stereo unspecified) returned ALDH1A1 inh 11µM*, KDM4E inh -9%, HPGD block inconclusive and PNC assembly inh -28.
For CC(Cl)C(=O)NNC(=O)CNS(=O)(=O)c1ccccc1 (stereo unspecified) the results were ALDH1A1 inh 4% and KDM4E inh -5%.
O=S(=O)(Nc1ccncc1)c1ccc(Cl)cc1 was read as ALDH1A1 inh 33%, KDM4E inh 13%, HPGD block 3% and PNC assembly inh 44.
`COc1ccccc1CN1CCCC2(CCN(S(=O)(=O)c3ccccc3)CC2)C1` gave ALDH1A1 inh 2% and HPGD block -3%.
For Cc1cc(SCC(=O)N/N=C/c2ccc(O)c(O)c2)c(C)cc1Br the results were ALDH1A1 inh 5%, KDM4E inh inconclusive, HPGD block 2.8µM* and PNC assembly inh 31.
Screening COCCCNc1nc(=S)[nH]c2cc(OC)c(OC)cc12 returned ALDH1A1 inh -8%, KDM4E inh -7%, HPGD block 14µM* and PNC assembly inh -7.
For CC(C)C(NC(=O)c1ccc(C(C)(C)C)cc1)C(=O)NCC(c1ccccc1)N(C)C (stereo unspecified) the results were KDM4E inh 0%.
Cc1cc(NC(=O)NC(C(F)(F)F)C(F)(F)F)no1 was read as ALDH1A1 inh -4% and KDM4E inh -1%.
Cc1oc(-c2ccccc2)cc1C(=O)NC1CCN(Cc2ccccc2)CC1 was read as ALDH1A1 inh -3% and KDM4E inh 2%.
`Cc1ccc(-c2nc3ccccc3c(=O)n2NC(=S)N(C)C)cc1` gave ALDH1A1 inh inconclusive, KDM4E inh -2%, HPGD block 28µM* and PNC assembly inh 34.
`CCCC(=O)c1ccc(N2CCOCC2)c(F)c1` gave ALDH1A1 inh 8%, KDM4E inh 4%, HPGD block -21% and PNC assembly inh -14.
Cc1cccc(OCC(=O)NC(Cc2c[nH]c3ccccc23)C(=O)O)c1C (stereo unspecified) was read as ALDH1A1 inh 5% and KDM4E inh -9%.
For COCCN(C(=O)Cc1cccs1)C(C(=O)NC1CCCC1)c1ccc(OC)c(OC)c1 (stereo unspecified) the results were ALDH1A1 inh -14% and KDM4E inh -3%.
For COC(=O)[C@@]1(Cc2ccccc2-c2ccco2)C=C[C@H](C)[C@@H](c2ccccc2)N1C(=O)C(F)(F)F the results were ALDH1A1 inh 1%, KDM4E inh -11% and HPGD block -19%.
For CCOc1ccc(NC(=O)CCC(=O)NNC(=O)Nc2ccc(Cl)cc2)cc1 the results were ALDH1A1 inh 8% and KDM4E inh -7%.
For CC1CCN(c2c(NCC3CCC(C(=O)N4CCc5ccccc5C4)CC3)c(=O)c2=O)CC1 (stereo unspecified) the results were ALDH1A1 inh -2%, KDM4E inh 5%, HPGD block 2.5µM* and PNC assembly inh 25.
CC(C)NC(=O)C1CCN(C(=O)c2cc3sccc3n2Cc2ccc(F)cc2)CC1 was read as ALDH1A1 inh 13µM*, KDM4E inh 2%, HPGD block 0% and PNC assembly inh -22.
For CCn1c(=O)cc(OCC(=O)Nc2ccc(OC)c(OC)c2)c2ccccc21 the results were ALDH1A1 inh 16µM* and KDM4E inh -6%.
`Cn1ccnc1SCC(=O)Nc1nc2c(F)c(F)c(F)cc2s1` gave ALDH1A1 inh 1% and KDM4E inh -8%.

Compound activity: PubChem, National Center for Advancing Translational Sciences (NCATS)
